Source: PMC7862700, “An all-to-all approach to the identification of sequence-specific readers for epigenetic DNA modifications on cytosine”

Columns and labels:
Experiment in all cases: DAPPL (digital affinity profiling via proximity ligation, sequencing); 10 mM Tris-HCl pH 7.5, 50 mM NaCl, 1 mM DTT, 4% glycerol, room temperature, 30 min; GST-TFs on glutathione beads, 16-mer random dsDNA library, 0.1% formaldehyde crosslink after washing; high values mean tight binding
FEV = target: T1, FEV (Homo sapiens, UniProt Q99581 1-238); conditions: protein: recombinant; tags: N-terminal GST; dsDNA, one strand shown
T1 sequence: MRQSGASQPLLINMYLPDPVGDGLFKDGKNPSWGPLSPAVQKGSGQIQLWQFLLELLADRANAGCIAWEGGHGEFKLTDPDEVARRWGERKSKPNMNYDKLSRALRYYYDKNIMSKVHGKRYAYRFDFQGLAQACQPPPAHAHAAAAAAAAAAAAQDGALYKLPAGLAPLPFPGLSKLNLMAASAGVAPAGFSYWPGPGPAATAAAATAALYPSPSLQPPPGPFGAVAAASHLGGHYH
Summary of the method: (§1)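 Human transcription factors were made in yeast as GST fusions, captured on glutathione beads and barcoded with DNA. With a tag-only sample included, the pool was incubated with 200 nmole of a random double-stranded 16-mer DNA library in Tris/NaCl/DTT/glycerol buffer at room temperature for 30 min, then crosslinked with 0.1% formaldehyde after washing, ligated by proximity, amplified and sequenced. For binding signal, each hexamer's read frequency for a factor is divided by its frequency for the tag-only sample.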

ETV5 = ETV5 (Homo sapiens, UniProt P41161 1-510); conditions: protein: recombinant; tags: N-terminal GST; dsDNA, one strand shown
ETV5, sequence (P41161 whole entry): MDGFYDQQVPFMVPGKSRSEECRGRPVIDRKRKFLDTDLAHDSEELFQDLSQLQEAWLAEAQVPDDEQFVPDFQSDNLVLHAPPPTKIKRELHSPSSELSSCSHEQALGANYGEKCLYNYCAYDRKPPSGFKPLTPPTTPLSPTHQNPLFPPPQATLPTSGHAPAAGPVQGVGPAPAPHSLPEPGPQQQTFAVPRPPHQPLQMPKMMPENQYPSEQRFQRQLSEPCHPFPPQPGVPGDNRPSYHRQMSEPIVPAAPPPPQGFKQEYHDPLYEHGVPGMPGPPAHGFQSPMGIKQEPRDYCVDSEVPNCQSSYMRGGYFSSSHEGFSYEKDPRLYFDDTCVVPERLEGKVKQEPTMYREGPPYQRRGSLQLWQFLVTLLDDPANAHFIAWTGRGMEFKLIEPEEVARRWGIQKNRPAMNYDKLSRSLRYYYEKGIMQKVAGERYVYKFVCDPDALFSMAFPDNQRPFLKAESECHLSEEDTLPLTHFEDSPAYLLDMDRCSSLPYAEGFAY
Summary of the method: as §1

HSF1 = HSF1 (Homo sapiens, UniProt Q00613 1-529); conditions: protein: recombinant; tags: N-terminal GST; chain copies: 3; dsDNA, one strand shown
HSF1, sequence (Q00613 whole entry): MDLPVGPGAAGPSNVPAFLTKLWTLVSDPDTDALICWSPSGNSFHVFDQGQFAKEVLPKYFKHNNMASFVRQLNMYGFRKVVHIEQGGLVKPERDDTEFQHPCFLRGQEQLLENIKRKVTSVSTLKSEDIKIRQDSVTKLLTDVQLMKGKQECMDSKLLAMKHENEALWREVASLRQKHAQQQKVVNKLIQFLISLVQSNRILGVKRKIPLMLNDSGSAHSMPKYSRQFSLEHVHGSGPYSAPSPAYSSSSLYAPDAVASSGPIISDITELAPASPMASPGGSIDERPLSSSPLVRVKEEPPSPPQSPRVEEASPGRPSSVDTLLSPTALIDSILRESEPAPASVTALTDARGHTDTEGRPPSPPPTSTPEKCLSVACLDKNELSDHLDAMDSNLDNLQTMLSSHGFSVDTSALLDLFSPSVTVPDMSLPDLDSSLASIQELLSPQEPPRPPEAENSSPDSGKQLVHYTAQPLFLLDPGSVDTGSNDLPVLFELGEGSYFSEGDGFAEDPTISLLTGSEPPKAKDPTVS
Summary of the method: as §1

SPIC = target: T2, SPIC (Homo sapiens, UniProt Q8N5J4 1-248); conditions: protein: recombinant; tags: N-terminal GST; dsDNA, one strand shown
T2 sequence: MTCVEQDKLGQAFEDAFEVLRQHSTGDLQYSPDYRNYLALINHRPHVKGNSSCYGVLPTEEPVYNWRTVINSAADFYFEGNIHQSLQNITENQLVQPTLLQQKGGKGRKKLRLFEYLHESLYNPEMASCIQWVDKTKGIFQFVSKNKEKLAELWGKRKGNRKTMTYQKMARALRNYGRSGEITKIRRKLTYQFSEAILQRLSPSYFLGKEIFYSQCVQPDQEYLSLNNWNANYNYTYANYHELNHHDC
Summary of the method: as §1

ELF4 = ELF4 (Homo sapiens, UniProt Q99607 1-663); conditions: protein: recombinant; tags: N-terminal GST; dsDNA, one strand shown
ELF4, sequence (Q99607 whole entry): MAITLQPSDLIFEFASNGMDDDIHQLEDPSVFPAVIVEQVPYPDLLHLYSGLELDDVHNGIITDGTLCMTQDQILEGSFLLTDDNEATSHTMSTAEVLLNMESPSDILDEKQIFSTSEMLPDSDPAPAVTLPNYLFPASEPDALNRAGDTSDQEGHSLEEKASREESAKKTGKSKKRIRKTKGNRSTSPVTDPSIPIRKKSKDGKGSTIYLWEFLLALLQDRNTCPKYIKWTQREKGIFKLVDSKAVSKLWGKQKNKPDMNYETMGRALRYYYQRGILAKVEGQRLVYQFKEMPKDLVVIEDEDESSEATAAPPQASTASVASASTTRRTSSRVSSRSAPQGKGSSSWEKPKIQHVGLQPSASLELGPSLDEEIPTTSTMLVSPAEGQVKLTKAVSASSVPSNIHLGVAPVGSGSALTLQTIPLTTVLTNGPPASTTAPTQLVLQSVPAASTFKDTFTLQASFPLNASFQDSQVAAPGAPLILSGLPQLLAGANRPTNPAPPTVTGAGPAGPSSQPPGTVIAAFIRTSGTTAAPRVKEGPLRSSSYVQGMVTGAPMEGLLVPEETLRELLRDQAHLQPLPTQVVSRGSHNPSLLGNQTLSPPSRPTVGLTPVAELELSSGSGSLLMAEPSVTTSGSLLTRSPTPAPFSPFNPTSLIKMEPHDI
Summary of the method: as §1

ELK4 = target: T3, ELK4 (Homo sapiens, UniProt P28324-2 1-405); conditions: protein: recombinant; tags: N-terminal GST; dsDNA, one strand shown
T3 sequence: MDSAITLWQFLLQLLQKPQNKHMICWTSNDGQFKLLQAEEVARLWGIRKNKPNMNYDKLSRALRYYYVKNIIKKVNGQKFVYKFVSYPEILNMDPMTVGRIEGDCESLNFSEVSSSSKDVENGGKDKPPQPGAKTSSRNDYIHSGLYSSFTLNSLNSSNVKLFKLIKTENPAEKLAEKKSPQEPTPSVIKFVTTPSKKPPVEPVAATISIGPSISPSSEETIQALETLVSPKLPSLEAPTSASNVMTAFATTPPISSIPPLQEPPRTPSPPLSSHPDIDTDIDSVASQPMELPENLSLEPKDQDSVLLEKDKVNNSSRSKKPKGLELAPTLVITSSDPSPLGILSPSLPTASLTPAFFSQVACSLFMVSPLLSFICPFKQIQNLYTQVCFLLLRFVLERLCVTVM
Summary of the method: as §1

ETV2 = target: T4, ETV2 (Homo sapiens, UniProt O00321 1-342); conditions: protein: recombinant; tags: N-terminal GST; dsDNA, one strand shown
T4 sequence: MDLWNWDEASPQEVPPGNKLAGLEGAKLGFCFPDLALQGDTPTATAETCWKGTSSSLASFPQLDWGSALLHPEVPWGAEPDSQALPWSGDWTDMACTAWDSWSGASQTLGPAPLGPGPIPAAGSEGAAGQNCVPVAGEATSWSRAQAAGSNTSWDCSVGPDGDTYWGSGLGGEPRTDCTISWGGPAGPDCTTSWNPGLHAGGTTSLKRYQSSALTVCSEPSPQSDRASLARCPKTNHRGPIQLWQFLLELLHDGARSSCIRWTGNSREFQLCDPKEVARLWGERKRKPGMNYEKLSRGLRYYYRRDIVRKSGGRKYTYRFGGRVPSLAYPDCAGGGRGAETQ
Summary of the method: as §1

ELF3 = target: T5, ELF3 (Homo sapiens, UniProt P78545 1-371); conditions: protein: recombinant; tags: N-terminal GST; dsDNA, one strand shown
T5 sequence: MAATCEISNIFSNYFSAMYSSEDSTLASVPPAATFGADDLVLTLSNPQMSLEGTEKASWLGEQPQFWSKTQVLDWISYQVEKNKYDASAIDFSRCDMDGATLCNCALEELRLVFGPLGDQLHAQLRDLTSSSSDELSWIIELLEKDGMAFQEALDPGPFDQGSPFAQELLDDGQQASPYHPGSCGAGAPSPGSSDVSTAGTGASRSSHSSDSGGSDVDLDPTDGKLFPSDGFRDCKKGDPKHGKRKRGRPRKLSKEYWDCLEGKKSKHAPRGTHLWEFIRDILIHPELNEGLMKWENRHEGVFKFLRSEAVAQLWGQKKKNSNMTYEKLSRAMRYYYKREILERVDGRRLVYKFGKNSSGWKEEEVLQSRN
Summary of the method: as §1

CRX = CRX (Homo sapiens, UniProt O43186 1-299); conditions: protein: recombinant; tags: N-terminal GST; dsDNA, one strand shown
CRX, sequence (O43186 whole entry): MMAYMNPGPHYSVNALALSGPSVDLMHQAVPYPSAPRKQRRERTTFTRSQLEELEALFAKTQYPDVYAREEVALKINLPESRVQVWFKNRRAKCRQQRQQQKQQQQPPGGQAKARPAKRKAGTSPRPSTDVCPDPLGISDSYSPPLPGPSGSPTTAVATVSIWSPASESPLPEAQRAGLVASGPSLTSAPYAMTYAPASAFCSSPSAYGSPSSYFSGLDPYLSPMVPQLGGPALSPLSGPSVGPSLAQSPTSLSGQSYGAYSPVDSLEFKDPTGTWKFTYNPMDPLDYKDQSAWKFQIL
Summary of the method: as §1

ETV1 = ETV1 (Homo sapiens, UniProt P50549 1-477); conditions: protein: recombinant; tags: N-terminal GST; dsDNA, one strand shown
ETV1, sequence (P50549 whole entry): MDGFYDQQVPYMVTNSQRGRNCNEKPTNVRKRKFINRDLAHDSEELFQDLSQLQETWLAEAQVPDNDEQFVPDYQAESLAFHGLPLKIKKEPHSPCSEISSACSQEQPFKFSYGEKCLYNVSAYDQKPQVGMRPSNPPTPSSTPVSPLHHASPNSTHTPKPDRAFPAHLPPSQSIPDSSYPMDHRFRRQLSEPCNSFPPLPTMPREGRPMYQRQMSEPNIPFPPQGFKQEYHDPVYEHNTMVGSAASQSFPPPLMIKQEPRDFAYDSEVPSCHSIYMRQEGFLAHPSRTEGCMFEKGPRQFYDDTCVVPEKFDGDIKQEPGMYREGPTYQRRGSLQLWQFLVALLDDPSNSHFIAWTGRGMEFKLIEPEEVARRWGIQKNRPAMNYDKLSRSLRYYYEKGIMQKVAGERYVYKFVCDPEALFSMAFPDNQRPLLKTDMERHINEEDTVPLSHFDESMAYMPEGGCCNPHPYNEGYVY
Summary of the method: as §1

TTTCTT
binding signal (FEV): 1.23 fold enrichment (6-mer frequency, TF over GST control)
binding signal (ETV5): 1.22 fold enrichment (6-mer frequency, TF over GST control)
binding signal (HSF1): 1.7 fold enrichment (6-mer frequency, TF over GST control)
binding signal (SPIC): 1.24 fold enrichment (6-mer frequency, TF over GST control)
binding signal (ELF4): 1.33 fold enrichment (6-mer frequency, TF over GST control)
binding signal (ELK4): 1.17 fold enrichment (6-mer frequency, TF over GST control)
binding signal (ETV2): 1.24 fold enrichment (6-mer frequency, TF over GST control)
binding signal (ELF3): 1.3 fold enrichment (6-mer frequency, TF over GST control)
binding signal (CRX): 1.46 fold enrichment (6-mer frequency, TF over GST control)
binding signal (ETV1): 1.38 fold enrichment (6-mer frequency, TF over GST control)
